As a reminder, the AC50 is the midpoint of the concentration-response curve, whichever way the signal moves.

Calls of active or inactive are those of the source. How the source made its calls: active means hit-call score of the fitted dose curve at least 0.9, where 1 is the maximum; inactive means score below 0.9.

Read-out in this test: UDP glucuronosyltransferase (UGT1A6), UGT1A6 (gene 54578)
Description: LTEA_HepaRG_UGT1A6: Life Technologies and Expression Analysis (LTEA) Assay for UDP glucuronosyltransferase (UGT1A6) using HepaRG (AID 2283539). The following applies: mRNA level, 48 h; actives raise or lower the signal. As for the experimental part:
LTEA_HepaRG is a cell based, multiplexed-readout assay that uses HepaRG, a human liver cell line, with measurements taken at 48 hours after chemical dosing on a 96-well plate.LTEA_HepaRG_UGT1A6 is one of 102 assay component(s) measured in the LTEA HepaRG cell culture assay. It is a marker of NR mediated metabolism.Data from the assay component LTEA_HepaRG_UGT1A6 was analyzed into 1 endpoint. This assay endpoint, LTEA_HepaRG_UGT1A6, was analyzed with bidirectional fitting relative to DMSO as the negative control and baseline of activity. Using a type of inducible reporter, measures of mRNA induction for gain or loss-of-signal activity can be used to understand regulation of transcription factor activity. To generalize the intended target to other relatable targets, this assay endpoint is annotated to the transferase intended target family, where the subfamily is glucuronosyltransferase.
A total of 1060 chemcials from the ToxCast library were tested in eight-point concentration-response experiments. Cell culture and cytotoxicity assays were conducted at Thermo Fisher Scientific's Custom Services facility (Madison, WI). A single lot of human HepaRG cells (Thermo Fisher Scientific, Frederick, MD) was used for the cell culture experiments. 96-well format collagen type I coated plates of human HepaRG cells were prepared using established methods. Briefly, cryopreserved HepaRG cells were thawed, plated at a density of approximately 100,000 cells/well in HepaRG Thaw, Plate, and General Purpose media (HPRG770, Thermo Fisher Scientific), and incubated for 48 hours. 0.5% DMSO was selected as vehicle control to balance the requisite need of DMSO in HepaRG cultures to maintain differentiation (for example, baseline metabolism, proportions of hepatocytes vs. cholangiocytes), while enabling further hepatic receptor pathway activation (for example, PXR and CAR) in response to chemical exposure. 48 hours after plating, the culture medium was replaced with HepaRG Serum-Free Incudtion Media. Cells were exposed to each test chemical in duplicate and maintained in CO2 incubators for another 48 hours. Chemical plates were thawed to room temperature and 200x concentrations of treatment groups were prepared. 8-point conentration-reponse curves were made with the highest exposure at 100 uM, followed by half-log dilutions, all in 0.5% DMSO. Each test plate contained variouse controls, induction positive controls (1mM phenobarbital), cytotoxicity positive controls ([…] aflatoxin B1), vehicle controls (0.5% DMSO), and total lysis controls (0.5% DMSO). Cell morphology images were taken using an Essen IncuCyte FLR automated microscope, with six 96-well plates imaged in about 24 minutes. Images were captured and exported and JPEG files. Spent culture media was transfered to black-well plates for the LDH assay, and remaining media was sorted at -80 C for later use. Cells were treated with RLT buffer and frozen until shipped for gene expression analysis. Total RNA was isolated from the cell suspension in 75 uL of Buffer RLT (Qiagen, Germantown, MD 20874) by Quintiles/Expression Analysis (Durham, NC) using a custom isolation procedure. Total RNA from each plate well was transferred to a preamplification plate. Fluidigm's 96.96 Dynamic ArrayTM (Fluidigm, Amsterdam, the Netherlands) technology was used for gene expression analyses by quantitative reverse transcription polymerase chain reaction (qRT-PCR, performed by Quintiles/Expression Analysis, Durham, NC)89. Standard TaqManTM Assays (Applied Biosystems/ThermoFisher Scientific, Foster City, CA) were used to assess the expression of 93 genes selected based on their selectivity and sensitivity to important hepatic receptors known to be modulated by environmental chemicals; importance in human hepatocyte functionality; and hepatotoxicity. […]
For `O=[N+]([O-])c1ccc(Cl)c(Cl)c1`, the result was inactive.

`Nc1cc2c3c(c1)C(c1ccccc1)=N[C@@H](NC(=O)c1cccnc1)C(=O)N3CC2`: the compound was called inactive.

Turning to `Cc1ccc(O)cc1C`, the compound was classed as inactive.

On to `COCCOCCO`, for which the outcome was inactive.

`O=P1(N(CCCl)CCCl)NCCCO1` (stereo not given): the outcome was inactive.

For the compound `CC(C)(C)c1ccc(O)cc1`, the compound was classed as inactive.

`CCCCCCCc1ccc(O)cc1`: the result was inactive.

For `CC(Cc1ccc(OCC(=O)O)cc1)NCC(O)c1csc(C(F)(F)F)n1` (stereo not given), the compound was called inactive.

On to `ClC1=C(Cl)C2(Cl)C3C(Cl)C(Cl)CC3C1(Cl)C2(Cl)Cl` (stereo not given), for which the compound was called inactive.

With `CN(C)C(=O)Cl`, the compound was classed as inactive.

Regarding `O=[N+]([O-])c1ccccc1`, the call was inactive.

Regarding `CCN(CC)c1ccccc1`, the outcome was inactive.

Regarding `O=C(O)C1C(C(=O)O)C2(Cl)C(Cl)=C(Cl)C1(Cl)C2(Cl)Cl` (stereo not given), the compound was classed as inactive.

With `c1ccc(OP(Oc2ccccc2)Oc2ccccc2)cc1`, the outcome was inactive.

For `CCCCc1ccccc1`, the result was inactive.

In the case of `Nc1ccc(Cl)cc1`, the compound was called inactive.

On to `CCCCN(CCCC)N=O`, for which the outcome was inactive.

As to `CCC1(c2ccccc2)C(=O)N=C(O)NC1=O` (stereo not given), the result was inactive.

On to `OCC1CO1` (stereo not given), for which the call was inactive.

For `CCOP(=S)(Oc1ccc([N+](=O)[O-])cc1)c1ccccc1` (stereo not given), the outcome was inactive.

Take `CCNc1nc(Cl)nc(NC(C)(C)C)n1`: the result was inactive.

As for `CC(C)(C)OOC(C)(C)C`, the compound was classed as inactive.

On to `CCOC(=O)c1ccccc1C(=O)OCC`, for which the call was inactive.

Consider `Nc1ccc2ccccc2c1`, for which the result was inactive.

`c1nc[nH]n1`: the outcome was inactive.

In the case of `CCCN(CCC)c1c([N+](=O)[O-])cc(C(C)C)cc1[N+](=O)[O-]`, the concentration at half-maximal activity (AC50) was 1170 nM (active).

Consider `[N-]=[N+]=[N-]`, for which the compound was classed as inactive.

For the compound `CCC(C)(C)c1ccc(O)cc1`, the outcome was inactive.

Take `O=C(O)C(Cl)Cl`: the AC50 is 312 nM (active).

Turning to `CC(Cl)(Cl)C(=O)O`, the compound was called inactive.

As to `ClC(Cl)c1ccccc1`, the compound was called inactive.

For `CCOS(=O)(=O)OCC`, the call was inactive.

With `c1cc2c3c(cccc3c1)CC2`, the outcome was inactive.

Consider `CCOP(=S)(OCC)SCSCC`, for which the compound was called inactive.

With `c1ccc2c(c1)Nc1ccccc1S2`, the compound was classed as inactive.

`Cc1cccc(N)c1`: the result was inactive.

Consider `O=P(Oc1ccccc1)(Oc1ccccc1)Oc1ccccc1`, for which the result was inactive.

Consider `Cc1ccc([N+](=O)[O-])cc1C`, for which the result was inactive.

Take `CCCCN(CCCC)SN(C)C(=O)Oc1cccc2c1OC(C)(C)C2`: the compound was classed as inactive.

With `ClC(Cl)(Cl)c1ccccc1`, the compound was classed as inactive.
